Results filed as inconclusive are left out. Entries that show only a call come without a potency. The source made the active and inactive calls. Calls follow the shape of the dose curve; as a rule, active = well fitted curve in the direction sought with a large enough effect; inconclusive = small, poorly fitted or top-dose-only effect, or another doubt; inactive = no such curve, though single readings can be large; an effect the other way counts as inactive or inconclusive.
Legend:
[1] = target: Aldehyde dehydrogenase, mitochondrial (Homo sapiens) (UniProt P05091); assay: qHTS for Inhibitors of the Aldehyde Dehydrogenase Family (ALDH2) Primary screen (AID 2061308); also: nearly all actives have a fitted effect of over 55% in size
[2] = target: Retinaldehyde dehydrogenase 3 (Homo sapiens) (UniProt P47895); assay: qHTS for Inhibitors of the Aldehyde Dehydrogenase Family (ALDH1A3) Primary screen (AID 2061315)

Row | Structure (SMILES) | Potency [1] | Potency [2]
1 | CCc1ccc(NC(=O)c2cnn3c(C)cc(-c4ccccc4)nc23)cc1 | inactive | inactive
2 | COC(=O)C1=CO[C@@H](O[C@@H]2O[C@H](CO)[C@@H](O)[C@H](O)[C@H]2O)[C@H]2[C@@H]1CC(OC)O[C@@H]2C (some centres undefined) | inactive | inactive
3 | CCCn1c(C)nc2c(NCc3ccccc3)nc(C)nc21 | inactive | inactive
4 | Cc1cnc(NC(=O)c2ccc(-c3cccc([N+](=O)[O-])c3)o2)s1 | inactive | inactive
5 | Cc1ccc(-c2cc(C(=O)NCc3ccccc3)c3ccccc3n2)cc1C | inactive | inactive
6 | CC(C)(C)OC(=O)Cc1nnc(-c2nc3ccccc3[nH]2)o1 | inactive | inactive
7 | Cc1cc2c(s1)c1cnn(Cc3cc(Cl)ccc3F)c(=O)c1n2C | inactive | inactive
8 | Oc1ccc(/C=C/c2c(F)cccc2F)c2cccnc12 | inactive | inactive
9 | c1nc(NCCCN2CCCCC2)c2cc(-c3ccc4c(c3)OCO4)ccc2n1 | inactive | inactive
10 | Cc1ccc(-c2cc(C(=O)N3CC[S+](=O)([O-])CC3)c3ccccc3n2)cc1C | inactive | inactive
11 | COCCN1C(=O)c2ccccc2NC1c1ccc(OC)c(COc2c(C)cc(NC(C)=O)cc2C)c1 (centres undefined) | inactive | inactive
12 | Cc1csc(CNc2ncnc3ccc(-c4ccc5c(c4)OCO5)cc23)c1 | inactive | inactive
13 | N=c1c2c(ccn1CCCc1ccccc1)Oc1ccc3ccccc3c1C2c1ccccc1 (centres undefined) | inactive | inactive
14 | O=C1c2ccccc2C(=O)N1c1cccc(O)c1 | inactive | inactive
15 | CC(C)(C)OC(=O)n1c2ccsc2c2cnn(Cc3ccccc3F)c(=O)c21 | inactive | inactive
16 | Fc1ccc(-c2nc(-c3ccncc3)nc3ccccc23)cc1F | inactive | inactive
17 | Cn1cc(C[C@H](C(=O)O)N2C(=O)c3ccc(C(=O)O)cc3C2=O)c2ccccc21 | inactive | inactive
18 | O=C(Nc1ccc(Cl)c(Cl)c1)Nc1nnc(C2CCCCC2)s1 | inactive | inactive
19 | O=C(NCCc1ccc2c(c1)OCO2)c1cc2sccc2[nH]1 | inactive | inactive
20 | O=C1NS(=O)(=O)c2cc(Cl)ccc21 | inactive | inactive
21 | O=[N+]([O-])c1cccc(CNc2ccc(S(=O)(=O)Nc3nccs3)cc2)c1O | inactive | inactive
22 | CCCCCNc1oc(-c2cccc3ccccc23)nc1C#N | inactive | inactive

Row | Structure (SMILES) | Potency [1] | Potency [2]
23 | Cc1cc(NS(=O)(=O)c2ccc(NC(=O)Cc3cccc(Cl)c3)cc2)no1 | inactive | inactive
24 | Cc1nc(NCc2ccccc2)c2nc(-c3ccccc3)n(CCCN(C)C)c2n1 | inactive | inactive
25 | Cc1cc(C)nc(NC(=S)N2CCN(c3ccc4nncn4c3)CC2)c1 | inactive | inactive
26 | Cc1ccc(OCCn2c(CCNC(=O)/C=C/c3cccc(Br)c3)nc3ccccc32)cc1 | inactive | inactive
27 | O=C1CCCC2=C1C(c1[nH]ncc1Cl)N=C(Nc1nc3c(Br)cccc3o1)N2 (centres undefined) | inactive | inactive
28 | Cc1noc(C)c1C(=O)N1CCC2(CCCN(C(c3ccccc3)c3ccccc3)C2)CC1 | inactive | inactive
29 | CC(C)c1ccccc1-c1ncc(N(C)C)c(NCc2ccc(-c3cccnc3)cc2)n1 | inactive | inactive
30 | COc1cccc(NC(=O)C(OC(=O)CNC(=O)c2ccccc2)c2ccccc2)c1 (centres undefined) | inactive | inactive
31 | COCCNc1nc(C)nc2c1nc(-c1ccccc1)n2CCCN1CCCCC1C (centres undefined) | inactive | inactive
32 | O=C1c2ccccc2C(=O)N1c1cccc(Cl)c1 | inactive | inactive
33 | N#Cc1nc(Nc2cccc3ccccc23)nc(NC2CCCC2)n1 | inactive | inactive
34 | CC(=O)Nc1ccccc1OC1=N[S+](=O)([O-])c2ccccc21 | inactive | inactive
35 | CC(=O)c1ccc(NC(=O)Nc2nnc(-c3ccncc3)s2)cc1 | inactive | inactive
36 | Fc1ccc(-c2nnc(CCCCSc3nnc(-c4cccc5ccccc45)o3)o2)cc1 | inactive | inactive
37 | O=C(CSc1ncnc2sc3c(c12)CCCCC3)NCc1ccco1 | inactive | inactive
38 | COc1ccc([S+](=O)([O-])Nc2ccc(-c3nc4ccccc4[nH]3)cc2)cc1OC | inactive | inactive
39 | O=C(O)c1ccc(CSc2nnc(-c3cccc([S+](=O)([O-])NC4CCCC4)c3)n2-c2ccccc2)cc1 | inactive | inactive
40 | CC(=O)NC(c1cccs1)c1cc(F)c2cccnc2c1O (centres undefined) | inactive | inactive
41 | Cc1ccc(-n2c(=O)ccc(=O)n2CC(=O)N(C)C(C)c2ccco2)cc1 (centres undefined) | inactive | inactive
42 | CCCCc1nnc(-c2cnn(C)c2N)n1CCCn1ccnc1 | inactive | inactive
43 | CC(=O)Nc1sc2c(c1-c1cccnc1)CCNC2 | inactive | inactive
44 | CC(=O)Nc1ccc(S(=O)(=O)Nc2cccc3cccnc23)cc1 | inactive | inactive

Row | Structure (SMILES) | Potency [1] | Potency [2]
45 | CC(C)O[C@@H]1O[C@H](CO)[C@@H](O)[C@H](O)[C@H]1O | inactive | inactive
46 | COc1cc(O)c(C(CC(=O)N2CCCC(c3ccccc3)C2)c2ccc3c(c2)OCO3)c(OC)c1 (centres undefined) | inactive | inactive
47 | CC(=O)N1CCc2cc(S(=O)(=O)Nc3ccc(C)c(C)c3)ccc21 | inactive | inactive
48 | COC(=O)c1c(-c2ccccc2)no[n+]1[O-] | inactive | inactive
49 | O=C1OC(c2ccccc2)(c2ccccc2)N2CCN(C(=O)NCc3ccc(F)cc3)CC12 (centres undefined) | inactive | inactive
50 | Cc1ccc(NS(=O)(=O)c2ccc(C(=O)Nc3nc(-c4ccccc4)cs3)cc2)cc1 | inactive | inactive
51 | CCOC(=O)c1nc(NCc2ccccc2)sc1C | inactive | inactive
52 | Cc1ccc(OCCn2c(CCNC(=O)c3ccccc3Br)nc3ccccc32)cc1 | inactive | inactive
53 | O=C(OCC#CCSc1nnc(-c2ccc3ccccc3c2)o1)c1cc2ccccc2s1 | inactive | inactive
54 | COc1cc(O)c(C(CC(=O)N2CCCC(C)(C)C2)c2ccc3c(c2)OCO3)c(OC)c1 (centres undefined) | inactive | inactive
55 | Cc1noc(C)c1-c1ccc2ncnc(NCC3CCN(C)CC3)c2c1 | inactive | inactive
56 | C=C1C(O)C(O)C2(CC3C(C)=CCC4C(C)(CO)CCCC34C)OC2C1O (centres undefined) | inactive | inactive
57 | COc1ccc(C(=O)Nc2ccc(-c3nc4ccccc4[nH]3)cc2)cc1C(F)(F)F | inactive | inactive
58 | c1nc(NCC2CCCCC2)c2cc(-c3ccc4c(c3)OCO4)ccc2n1 | inactive | inactive
59 | Cc1cc(C)n2ncc(C(=O)NC(C)C)c2n1 | inactive | inactive
60 | Cc1ccc(S(=O)(=O)Nc2cnccc2C(=O)Nc2nc3ccccc3s2)cc1 | inactive | inactive
61 | O=S(=O)(c1ccc2c(c1)OCCO2)N1CCN(S(=O)(=O)c2ccccc2Cl)CC1 | inactive | inactive
62 | CC1=C(C(=O)Nc2ccc(C)cc2)C(c2ccccc2Br)N=C(Nc2nc3ccccc3o2)N1 (centres undefined) | inactive | inactive
63 | Cc1cccc(NC(=O)c2cnn3c(C)cc(C)nc23)c1 | inactive | inactive
64 | Cc1cccc(CNc2ncnc3ccc(-c4ccc5c(c4)OCCO5)cc23)c1 | inactive | inactive
65 | O=C(O)c1ccc(-c2noc(-c3cccc(C(F)(F)F)c3)n2)cc1 | inactive | inactive
66 | Cc1ccc(-c2nn3c(C)nnc3s2)cc1NC(=O)c1ccc(-c2cccc(Cl)c2)o1 | inactive | inactive

Row | Structure (SMILES) | Potency [1] | Potency [2]
67 | COc1cc(OC)c(C(CC(=O)N2CC(C)CC(C)C2)c2ccc3c(c2)OCO3)c(OCC#N)c1 (centres undefined) | inactive | inactive
68 | Cc1cc(NS(=O)(=O)c2ccc(NC(=O)Cc3ccc(Cl)cc3)cc2)no1 | inactive | inactive
69 | O=[S+]([O-])(c1cc2ccccc2o1)N1CCN([S+](=O)([O-])c2c(F)cccc2F)CC1 | inactive | inactive
70 | COc1ccccc1/C=C/C(=O)NCCc1nc2ccccc2n1CCOc1ccc(C)cc1 | inactive | inactive
71 | Cc1nc(NC2CCCCC2)c2nc(-c3ccccc3)n(C(C)CN(C)C)c2n1 (centres undefined) | inactive | inactive
72 | O=C(Nc1nc(-c2ccccc2)cs1)c1ccncc1NS(=O)(=O)c1ccc2c(c1)CCC2 | inactive | inactive
73 | CN1C2CCC1CC(OC(=O)[C@H](CO)c1ccccc1)C2 (some centres undefined) | inactive | inactive
74 | COc1cccc(C2c3c(ncn(-c4ccc(C)cc4)c3=N)Oc3ccc4ccccc4c32)c1 (centres undefined) | inactive | inactive
75 | CCCCC(O)C(=O)Nc1cc(C(F)(F)F)ccc1Cl (centres undefined) | inactive | inactive
76 | COc1cccc(NC(=S)N2CCN(c3ccc(C(F)(F)F)cc3[N+](=O)[O-])CC2)n1 | inactive | inactive
77 | Cc1c(P(=S)(c2ccccc2)c2ccccc2)[n+]2ccccc2n1CC(=O)c1ccccc1 | inactive | inactive
78 | Cc1cc(C)c(C)c(S(=O)(=O)N2CCN(S(=O)(=O)c3ccc4c(c3)OCCO4)CC2)c1C | inactive | inactive
79 | Cc1ccc(-c2nc3c(c(SCC(=O)Nc4cccc(C(=O)O)c4)n2)Cc2cccc(C)c2O3)cc1 | inactive | inactive
80 | CC(C)Oc1cccc(-c2ccnc(N3CCC(C(N)=O)CC3)n2)c1 | inactive | inactive
81 | COc1ccccc1S(=O)(=O)Nc1ccc2c(c1)CN(C)C(=O)N2 | inactive | inactive
82 | CC(=O)Nc1sc2c(c1-c1ccc3nonc3c1)CCNC2 | inactive | inactive
83 | COc1ccc(NC(=O)CSc2nnc(-c3cccc(S(=O)(=O)N4CCCC4)c3)n2-c2ccccc2)cc1 | inactive | inactive
84 | O=C(CNC(=O)c1cccc(Cl)c1)OC(C(=O)Nc1cc(C(F)(F)F)ccc1Cl)c1ccccc1 (centres undefined) | inactive | inactive
85 | CC(C)(C)c1cccc(-n2cnc3cc(C(=O)N4CCCCC4)ccc32)c1 | inactive | inactive
86 | CC(=O)O[C@@]1(C)[C@@H]2CC(=C(C)C)C(=O)C[C@@]2(C)CC[C@H]1OC(=O)C1(C)OC1C (some centres undefined) | inactive | inactive
87 | O=c1c2ccccc2nc2sc(NCc3ccc(Oc4ccccc4)cc3)nn12 | inactive | inactive
